Our source for the ΔTm values is ChEMBL document CHEMBL5724796, “Tm Shift (DSF) assay results for EUbOPEN Chemogenomics Library” (2024).

Holding throughout (details): Compound concentration 20.0 uM
Experiment [1] addresses Tyrosine-protein kinase ABL1 (Homo sapiens) (UniProt P00519).
Experiment [2] deals with Bromodomain-containing protein 4 (Homo sapiens) (UniProt O60885).
Experiment [3] concerns the target Cyclin-dependent kinase 2 (Homo sapiens) (UniProt P24941).
Experiment [4] deals with Casein kinase I isoform delta (Homo sapiens) (UniProt P48730).
Casein kinase I isoform delta (Homo sapiens), sequence (P48730 whole entry, looked up, canonical isoform): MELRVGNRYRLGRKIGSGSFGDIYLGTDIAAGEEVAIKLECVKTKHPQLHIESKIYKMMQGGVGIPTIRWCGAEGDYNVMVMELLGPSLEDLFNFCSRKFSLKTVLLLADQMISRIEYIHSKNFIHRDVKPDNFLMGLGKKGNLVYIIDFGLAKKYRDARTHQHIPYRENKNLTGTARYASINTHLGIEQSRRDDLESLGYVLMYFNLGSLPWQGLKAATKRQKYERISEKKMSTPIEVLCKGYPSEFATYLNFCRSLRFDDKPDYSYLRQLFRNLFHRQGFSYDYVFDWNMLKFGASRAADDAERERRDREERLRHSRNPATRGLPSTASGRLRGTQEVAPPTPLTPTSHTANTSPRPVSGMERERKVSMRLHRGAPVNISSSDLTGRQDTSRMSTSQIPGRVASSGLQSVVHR
The target in experiment [5] is Glycogen synthase kinase-3 beta (Homo sapiens) (UniProt P49841).
Glycogen synthase kinase-3 beta (Homo sapiens), sequence (P49841 whole entry, looked up): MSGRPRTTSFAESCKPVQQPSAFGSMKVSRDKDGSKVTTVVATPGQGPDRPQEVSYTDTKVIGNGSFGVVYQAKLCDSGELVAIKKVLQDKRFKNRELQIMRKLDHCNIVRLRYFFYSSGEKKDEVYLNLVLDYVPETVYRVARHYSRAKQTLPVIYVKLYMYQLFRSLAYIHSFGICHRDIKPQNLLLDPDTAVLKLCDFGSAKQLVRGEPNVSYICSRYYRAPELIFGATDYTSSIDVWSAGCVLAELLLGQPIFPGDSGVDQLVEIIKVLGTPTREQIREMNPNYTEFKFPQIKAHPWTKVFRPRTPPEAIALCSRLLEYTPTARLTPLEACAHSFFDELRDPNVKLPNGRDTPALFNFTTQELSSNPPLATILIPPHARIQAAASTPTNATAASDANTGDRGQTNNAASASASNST
Experiment [6] deals with Mitogen-activated protein kinase 1 (Homo sapiens) (UniProt P28482).
Mitogen-activated protein kinase 1 (Homo sapiens), sequence (P28482 whole entry): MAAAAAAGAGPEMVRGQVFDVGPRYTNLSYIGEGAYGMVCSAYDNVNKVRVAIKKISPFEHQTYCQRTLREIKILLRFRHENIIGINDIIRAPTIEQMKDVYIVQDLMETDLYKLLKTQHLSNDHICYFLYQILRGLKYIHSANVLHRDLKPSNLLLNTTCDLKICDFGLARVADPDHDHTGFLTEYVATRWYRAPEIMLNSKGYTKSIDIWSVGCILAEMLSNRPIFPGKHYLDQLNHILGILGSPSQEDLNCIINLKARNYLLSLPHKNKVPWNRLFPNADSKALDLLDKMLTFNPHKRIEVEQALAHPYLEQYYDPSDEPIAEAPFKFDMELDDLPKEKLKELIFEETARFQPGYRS
The target in experiment [7] is T1, Aurora kinase A (Homo sapiens) (UniProt O14965).
T1 sequence (whole entry): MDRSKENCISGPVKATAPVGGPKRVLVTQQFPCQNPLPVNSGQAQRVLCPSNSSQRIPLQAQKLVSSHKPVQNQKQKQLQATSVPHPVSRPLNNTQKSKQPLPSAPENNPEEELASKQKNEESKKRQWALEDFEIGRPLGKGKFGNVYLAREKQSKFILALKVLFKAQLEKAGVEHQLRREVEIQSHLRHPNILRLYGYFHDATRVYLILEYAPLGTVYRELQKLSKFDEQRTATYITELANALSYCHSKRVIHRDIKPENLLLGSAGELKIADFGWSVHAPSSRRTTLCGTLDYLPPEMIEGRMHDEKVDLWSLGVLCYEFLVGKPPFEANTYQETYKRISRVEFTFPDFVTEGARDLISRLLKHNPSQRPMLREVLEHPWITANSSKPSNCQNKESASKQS

Experiment [8] deals with T2, Transcription intermediary factor 1-alpha (Homo sapiens) (UniProt O15164).
T2 sequence (whole entry): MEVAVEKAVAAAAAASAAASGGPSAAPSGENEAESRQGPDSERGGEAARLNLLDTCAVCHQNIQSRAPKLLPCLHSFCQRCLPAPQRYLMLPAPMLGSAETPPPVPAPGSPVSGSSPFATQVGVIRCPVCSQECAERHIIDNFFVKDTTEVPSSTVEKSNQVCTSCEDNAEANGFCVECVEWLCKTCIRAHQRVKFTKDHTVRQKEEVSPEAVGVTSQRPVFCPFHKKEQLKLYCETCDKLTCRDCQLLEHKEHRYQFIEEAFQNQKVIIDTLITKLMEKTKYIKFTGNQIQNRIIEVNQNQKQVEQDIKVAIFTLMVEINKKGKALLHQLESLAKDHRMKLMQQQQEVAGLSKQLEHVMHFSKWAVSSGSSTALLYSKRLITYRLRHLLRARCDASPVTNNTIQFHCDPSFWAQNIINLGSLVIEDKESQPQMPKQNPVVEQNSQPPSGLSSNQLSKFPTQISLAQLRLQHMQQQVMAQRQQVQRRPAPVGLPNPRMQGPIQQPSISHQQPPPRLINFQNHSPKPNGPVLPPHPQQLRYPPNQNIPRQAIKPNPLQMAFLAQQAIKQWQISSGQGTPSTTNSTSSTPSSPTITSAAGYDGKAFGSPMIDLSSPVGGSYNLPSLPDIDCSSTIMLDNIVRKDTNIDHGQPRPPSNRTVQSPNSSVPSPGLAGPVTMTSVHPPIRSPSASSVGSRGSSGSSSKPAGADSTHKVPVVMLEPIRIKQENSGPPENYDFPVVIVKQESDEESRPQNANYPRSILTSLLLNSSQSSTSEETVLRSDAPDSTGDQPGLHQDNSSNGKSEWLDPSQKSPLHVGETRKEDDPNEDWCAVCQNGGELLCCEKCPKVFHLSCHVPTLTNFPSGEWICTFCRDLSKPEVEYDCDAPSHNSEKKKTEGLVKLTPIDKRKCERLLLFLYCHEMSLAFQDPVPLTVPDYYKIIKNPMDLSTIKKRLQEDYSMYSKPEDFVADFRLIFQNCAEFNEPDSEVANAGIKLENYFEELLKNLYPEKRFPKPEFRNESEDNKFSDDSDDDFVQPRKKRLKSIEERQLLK

Tyrosine-protein kinase ABL1 (Homo sapiens), sequence (P00519 whole entry): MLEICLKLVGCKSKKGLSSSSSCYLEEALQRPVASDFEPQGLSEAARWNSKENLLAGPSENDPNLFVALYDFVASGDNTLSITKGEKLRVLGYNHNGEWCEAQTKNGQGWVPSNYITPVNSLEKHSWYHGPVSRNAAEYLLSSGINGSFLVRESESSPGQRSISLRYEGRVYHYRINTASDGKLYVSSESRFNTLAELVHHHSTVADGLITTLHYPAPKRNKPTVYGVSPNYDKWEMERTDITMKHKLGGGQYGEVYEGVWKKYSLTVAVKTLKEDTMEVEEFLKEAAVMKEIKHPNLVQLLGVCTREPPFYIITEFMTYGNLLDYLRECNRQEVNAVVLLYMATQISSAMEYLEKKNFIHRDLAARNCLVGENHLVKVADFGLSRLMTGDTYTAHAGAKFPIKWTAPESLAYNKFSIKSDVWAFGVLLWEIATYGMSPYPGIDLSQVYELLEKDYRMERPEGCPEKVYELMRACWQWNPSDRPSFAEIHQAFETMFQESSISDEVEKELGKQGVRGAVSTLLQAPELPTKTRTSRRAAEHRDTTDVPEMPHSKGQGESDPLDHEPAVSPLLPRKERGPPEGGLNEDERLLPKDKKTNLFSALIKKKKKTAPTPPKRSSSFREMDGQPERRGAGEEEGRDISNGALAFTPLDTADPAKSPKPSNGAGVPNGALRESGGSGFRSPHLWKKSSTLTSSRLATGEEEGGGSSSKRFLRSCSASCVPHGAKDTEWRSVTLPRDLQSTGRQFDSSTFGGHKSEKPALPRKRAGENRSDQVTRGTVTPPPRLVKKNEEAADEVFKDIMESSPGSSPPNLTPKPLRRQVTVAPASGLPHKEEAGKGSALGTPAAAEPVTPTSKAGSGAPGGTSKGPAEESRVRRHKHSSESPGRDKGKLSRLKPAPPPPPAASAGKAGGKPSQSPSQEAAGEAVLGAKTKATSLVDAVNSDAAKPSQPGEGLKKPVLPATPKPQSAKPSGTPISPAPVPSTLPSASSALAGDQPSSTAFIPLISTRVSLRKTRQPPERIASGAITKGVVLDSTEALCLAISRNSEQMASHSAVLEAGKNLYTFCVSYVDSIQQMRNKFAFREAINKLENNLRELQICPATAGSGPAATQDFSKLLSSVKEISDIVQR

For the compound `O=C1C(P(=O)(O)O)CC(O)N1O` (stereo not drawn), the ΔTm is 0.12 °C in experiment [1]; 0.66 °C in experiment [2]; -0.03 °C in experiment [3]; -0.38 °C in experiment [4]; -0.77 °C in experiment [5]; 0.16 °C in experiment [6]. Moreover, the ΔTm in experiment [7] was -2.18 °C; in experiment [8], -0.46 °C.
With `Nc1cc2c3c(c1)C(c1ccccc1)=N[C@@H](NC(=O)c1cccnc1)C(=O)N3CC2`, the ΔTm is 0.6 °C in experiment [1]; -0.29 °C in experiment [2]; 0.3 °C in experiment [3]; -0.17 °C in experiment [4]; -0.38 °C in experiment [5]; 0.37 °C in experiment [6]. The ΔTm is -2.21 °C in experiment [7] and -0.79 °C in experiment [8].
Turning to `COc1cn(-c2ccc(-n3cccn3)cc2F)nc(-c2ccnn2-c2ccccc2)c1=O`, the ΔTm in experiment [1] came to 0.53 °C; in experiment [2] it was 0.2 °C; in experiment [3] it was 1.24 °C; in experiment [4] it was 0.13 °C; in experiment [5] it was 0.96 °C; in experiment [6], 0.22 °C. Besides, the ΔTm in experiment [7] was -1.86 °C; in experiment [8] it was -0.41 °C.
Regarding `CCOC(=O)c1ccc(-c2ccc(OC(=O)N(C)Cc3cccc(-c4ccncc4)c3)cc2)cc1`, the ΔTm is 1.38 °C in experiment [1]; -2.49 °C in experiment [2]; 0.29 °C in experiment [3]; -0.29 °C in experiment [4]; -4.12 °C in experiment [5]; 0.21 °C in experiment [6]. Also, the ΔTm is -1.65 °C in experiment [7] and -0.65 °C in experiment [8].
With `N#Cc1nc2c(nc1C#N)-c1ccccc1C2=NOCc1ccccc1`, the ΔTm is 0.19 °C in experiment [1]; 1.2 °C in experiment [2]; 3.11 °C in experiment [3]; -0.93 °C in experiment [4]; 0.13 °C in experiment [5]; -0.23 °C in experiment [6]. Besides, the ΔTm in experiment [7] is -1.52 °C; in experiment [8], 1.99 °C.
On to `COc1cc(C)[nH]c(=O)c1CNC(=O)c1c(C)n([C@H](C)C2CCOCC2)c2ccccc12`, for which the ΔTm in experiment [1] is 0.28 °C; in experiment [2], -1.94 °C; in experiment [3], 0.11 °C; in experiment [4], 0.07 °C; in experiment [5] it was -0.59 °C; in experiment [6], -0.18 °C. Moreover, the ΔTm in experiment [7] is -0.23 °C; in experiment [8], -0.56 °C.
Take `O=C(NCCCCc1ccccc1)n1c(=O)oc2cc(-c3ccc(F)cc3)ccc21`: the ΔTm was 0.52 °C in experiment [1]; -2.75 °C in experiment [2]; 0.86 °C in experiment [3]; -0.19 °C in experiment [4]; 0.3 °C in experiment [5]; 0.07 °C in experiment [6]. Besides, the ΔTm in experiment [7] is -1.29 °C; in experiment [8] it was 0.81 °C.
On to `N#Cc1ccc(N2N=C3c4ccc(C(=O)O)cc4CC[C@@H]3[C@@H]2C2CCCC2)cc1Cl`, for which the ΔTm in experiment [1] is -2.47 °C; in experiment [2], 0 °C; in experiment [3], -2.04 °C; in experiment [4], -4.9 °C; in experiment [5], 0 °C; in experiment [6] it was -9.49 °C. Moreover, the ΔTm was found to be 0.42 °C in experiment [7] and 1.43 °C in experiment [8].
As for `CN(C)NC(=O)CCC(=O)O`, the ΔTm is 0.19 °C in experiment [1]; -2.43 °C in experiment [2]; -0.11 °C in experiment [3]; -0.1 °C in experiment [4]; -0.76 °C in experiment [5]; 0.1 °C in experiment [6]. Also, the thermal shift (ΔTm) in experiment [7] is -2.27 °C; in experiment [8], -0.24 °C.
For `O=[N+]([O-])c1cc(O)c(O)c([N+](=O)[O-])c1`, the ΔTm was 0.3 °C in experiment [1]; 2.94 °C in experiment [2]; 1.19 °C in experiment [3]; -0.22 °C in experiment [4]; -0.11 °C in experiment [5]; 0.24 °C in experiment [6]. Further, the ΔTm was 0.17 °C in experiment [7] and 3.59 °C in experiment [8].
With `CC(C)=C[C@H]1C[C@H](C)[C@]2(CC[C@]3(C)C[C@H]4[C@H](C(=O)C[C@@]4(C)O)/C(C=O)=C\C[C@H]32)O1`, the ΔTm in experiment [1] was -0.34 °C; in experiment [2] it was -1.06 °C; in experiment [3], -0.29 °C; in experiment [4], -0.36 °C; in experiment [5], -0.53 °C; in experiment [6], -0.16 °C. The ΔTm in experiment [7] and in experiment [8] was -1.12 °C in each case.
